Assay outcomes as filed in PubChem BioAssay.
The list is not random: actives were taken first. Their share in the collection is about 21%.
CHX counter: counter-screen for Shiga toxin inhibitors: cycloheximide protein synthesis inhibition | cell reporter, cycloheximide protein synthesis inhibition counterscreen | max response, % | 300,000 tested, 12% active | AID 2314; in the data active means max response mostly above about 13%, no sharp cut-off; inactive means mostly below about 14%; further: read at 38.3 µM for the half of the compounds with a filed dose; 0% is about no effect
HCV inhibitor: blocks hepatitis C virus. 340,000 tested, 3.4% active. AID 651820. Huh7.5.1 HCVcc-Cre infection, luciferase reporter, 44 h. Potency, µM (titrated, usually from 41.8 µM), for the others: at the top dose activity change, negative = inhibition, hits mostly inhibitors; further: potency means the concentration at half of the fitted maximal effect; on the % scale 0 is the no-effect control and ±100 the full control effect
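Infectious HCV cell culture screen: compound-treated cells (1,000/well, pre-plated 4 h) are infected with HCVcc-Cre at roughly 0.5 moi and grown 44 h. Infection is quantified by luciferase signal after 15 min substrate incubation at room temperature.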
Pf growth 48h: inhibits P. falciparum growth in the first generation, 48 h. P. falciparum luciferase growth in erythrocytes, 48 h. 310,000 tested, 5.9% active. Potency, µM (series often up to 28.7 µM), for the others: top-dose activity change, negative = inhibition, actives largely listed as inhibitors. AID 504832; further: potency means the concentration at half of the fitted maximal effect; on the % scale 0 is the no-effect control and ±100 the full control effect
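Firefly luciferase activity from engineered P. falciparum reports growth; inhibitors lower the luminescent signal. Cultures contained 2% hematocrit erythrocytes at 0.1% final parasitemia.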
Shiga toxin inh: blocks Shiga toxin action in Vero cells. Vero cells, Shiga toxin protein synthesis inhibition reporter. inhibition, % at 38.7 µM. 290,000 tested, 9.2% active; in the data active means inhibition mostly above about 28%, no sharp cut-off; inactive means mostly below about 43%; further: 0% is about no effect
HCMV antiviral: human cytomegalovirus inhibition; HFF cells, HCMV-luciferase reporter, 72 h; stronger effect = lower value; activity change, negative = inhibition, % at 57.5 µM; AID 1259415; 410,000 tested, 4.5% active; in the data active means activity change below about -60%; inconclusive means no clear call, values can overlap the other calls; inactive means above about -39%; further: on the % scale 0 is the no-effect control and ±100 the full control effect
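Screen run at 2 compound doses on HFFs infected with reporter HCMV, MOI 1 PFU/cell. Luciferase activity from cell lysates at 72 h post infection gave inhibition relative to buffer-only and Salinomycin wells.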
Pf growth 96h: P. falciparum growth inhibition at 96 hours. P. falciparum luciferase reporter growth, 96 h. Potency, µM (top dose mostly 28.7 µM), for inactives: at the top dose activity change, negative = inhibition, hits mostly inhibitors. 320,000 tested, 6.9% active; further: potency means the concentration at half of the fitted maximal effect; on the % scale 0 is the no-effect control and ±100 the full control effect
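Delayed-death screen, second-generation endpoint: infected erythrocytes, 2% hematocrit, 0.05% parasitemia final; 96 hours at 37 C, 5% CO2; luciferase detection reagent; luminescence decrease equals reduced growth.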
The depositor's hits bear a star; ? = inconclusive; nt = no result given. Unless noted, the call rests on the fitted dose curve; in most records, active means well fitted inhibition curve with a large enough effect; inconclusive means small, poorly fitted or top-dose-only effect, or another doubt; inactive means no such curve, though single readings can be large or run the other way.

SMILES	CHX counter	HCV inhibitor	Pf growth 48h	Shiga toxin inh	HCMV antiviral	Pf growth 96h
COC(=O)C1=C(c2ccc(C(C)=O)cc2)C[C@@H]2CC[C@H]1N2C(=O)NC1CC1	nt	10%	-5%	nt	33	14%
CNc1nc2cnc(Nc3ccc(F)c(Cl)c3)cc2n1-c1cc(OC)c(OC)c(OC)c1	nt	nt	nt	nt	76	nt
COC(=O)NCC(c1cccnc1)N1CCN(c2ccc(F)cc2)CC1 (stereo not drawn)	nt	nt	nt	nt	-7	nt
COc1ccc2c(c1)c1c(c(=O)n(Cc3ccccc3)c(=O)n1Cc1cc(C)ccc1C)n2C	nt	nt	nt	nt	1	nt
CCOC(=O)CN(c1ccccn1)S(=O)(=O)c1ccc(OC)cc1	0	-2%	20%	-2	-33	?
CC(/C=N/NC(=O)Cn1nccc1C)=C\c1ccc(C(C)C)cc1	42*	4%	12%	43*	7	3%
Cc1nc(NC(C)c2ccccc2)sc1C(=O)Nc1ccccc1 (stereo not drawn)	5	-13%	?	11	?	50%
S=c1[nH]cc(Oc2ccc(Cl)cc2Cl)c(=S)[nH]1	nt	15%	nt	nt	-21	nt
CCOC(=O)c1ccc(NC(=O)CSC2=NN3CCCC(=O)N=C3S2)cc1	-6	?	-10%	-8	-14	1%
NC(=O)NCc1cccnc1	-4	2%	1%	-4	15	2%
CCN(Cc1ccccc1)C(=O)Cc1c[nH]c2ccccc12	6	-2%	?	-2	-38	?
CS(=O)(=O)c1ccc(-c2csc(N3CCC(C(N)=O)CC3)n2)cc1	nt	nt	5%	nt	nt	0%
CCN(CC)S(=O)(=O)c1ccc(/C=C/C(=O)Nc2ccc(Br)cc2F)cc1	1	2µM*	12µM*	1	-73*	5.2µM*
COc1cccc(NC(=O)C(=O)NCc2ccncc2)c1	29*	-6%	110%	78*	64	-26%
O=C(/C=C/NCc1cccnc1)c1ccc(Br)cc1	nt	13%	nt	nt	-7	nt
CCCNS(=O)(=O)c1ccc(OCC(=O)N2CCN(Cc3ccc4c(c3)OCO4)CC2)c(C)c1	nt	7.9µM*	9%	nt	?	?
Cc1ccc(/C=N/NC(=O)Cn2nccc2C)o1	-3	10%	-4%	-3	-5	0%
CSc1ccccc1OCc1cc(C(=O)N2CCc3c(Cl)cccc3C2)no1	4	13µM*	17%	-2	?	?
O=C(c1cc(COc2ccc(F)cc2Cl)on1)N1CCCCCC1	53*	?	55%	89*	70	1%
Cc1ccc(C(=O)c2cn(Cc3ccc(Cl)cc3)c3nc(C)ccc3c2=O)cc1	nt	nt	?	nt	-39	12µM*
COC(=O)C1=C(c2ccccc2OCc2ccccc2)C[C@@H]2CC[C@H]1N2C(=O)NCCCOC(C)C	nt	?	?	nt	-18	5.2µM*
O=C(c1cnccn1)N1CCCC(N2CCN(c3cccc(Cl)c3)CC2)C1 (stereo not drawn)	10	11%	-3%	-16	-13	36%
COCCCN1CC(=O)N2C(c3cccc(OC)c3)c3[nH]c4ccccc4c3C[C@H]2C1=O (stereo partly drawn)	-5	10%	?	10	45	?
CCOc1ccc(C(=O)Nc2nnc(SCc3cc(=O)n4ccccc4n3)s2)cc1	nt	nt	nt	nt	17	nt
C/C=C(\C)C(=O)N[C@@H](c1ccccc1)[C@@H](O)C(=O)O[C@H]1C[C@@]2(O)[C@@H](OC(=O)c3ccccc3)C3[C@](C)(C(=O)[C@H](OC(C)=O)C(=C1C)C2(C)C)[C@@H](O)C[C@H]1OC[C@@]31OC(C)=O (stereo partly drawn)	-3	-29%	?	-5	?	0.033µM*
SMILES	CHX counter	HCV inhibitor	Pf growth 48h	Shiga toxin inh	HCMV antiviral	Pf growth 96h
COc1ccc(F)cc1C(=O)C1CCCN(Cc2cnc(N3CCCC3)s2)C1 (stereo not drawn)	1	0%	-2%	-6	-32	-5%
Cc1ccc(C(=O)c2no[n+]([O-])c2C(=O)c2ccc(C)cc2)cc1	-2	?	0%	-2	-99*	2%
COc1cc2ncnc(NCc3ccco3)c2cc1OC	-3	-7%	?	7	-8	?
COc1ccccc1OCCNC(=O)c1ccc2c(c1)OCCO2	nt	4%	168%	nt	40	232%
COc1ccc(C2=NCC(C)n3c2c2ccc(OC)cc2[n+]3[O-])cc1 (stereo not drawn)	nt	nt	nt	nt	33	nt
CCOc1cc(C=O)c(Br)cc1OC1CCCC1	-5	-26%	-2%	12	-62*	75%
COc1ccc(-n2ccn(CC(=O)Nc3ccccc3C(F)(F)F)c(=O)c2=O)cc1OC	nt	nt	nt	nt	53	nt
O=C(Nc1nccs1)c1ccc(COc2c(F)c(F)cc(F)c2F)o1	nt	5%	8%	nt	7	-23%
CC(C)OCCCNC(=O)c1ccc(NC(=O)C2=CSCCO2)cc1	1	1%	-10%	5	-26	-3%
COc1ccc(N(C(=O)c2snc(C(N)=O)c2N)C(C(=O)NCc2ccccc2)c2ccc(O)cc2)cc1 (stereo not drawn)	6	?	-13%	-13	26	9%
COc1ccc(NC(=O)CCn2cnc3onc(-c4ccc(F)cc4)c3c2=O)cc1OC	nt	nt	nt	nt	-72*	nt
COc1cccc(C(=O)CN2CCN(S(=O)(=O)c3cccc([N+](=O)[O-])c3)CC2)c1	2	-4%	-2%	-4	-25	0.41µM*
CCCCCc1cc(O)c2c(C)cc(=O)oc2c1	13*	11µM*	2.6µM*	40	-105*	5%
COc1cc(/C=N/NC(=O)c2ccc3c(c2)OCCO3)c(Br)c(Br)c1O	32*	-5%	32%	30	52	34%
Cc1ccc(/C=C2\SC(=S)N(CCCC(=O)Nc3ccc(O)cc3)C2=O)cc1	18*	-29%	?	39*	-95*	6%
CCn1c2ccccc2c2nnc(SCCCn3c(=O)[nH]c4ccccc43)nc21	-5	?	7.4µM*	15	nt	2.3µM*
COc1cc(/C=N/NC(=O)c2cccc([N+](=O)[O-])c2)ccc1OCc1ccccc1	2	?	17µM*	-16	-4	9.3µM*
COc1ccc(N(CC(=O)NC2CC3CCC2C3)S(=O)(=O)c2ccccc2)cc1Cl (stereo not drawn)	8	nt	?	-6	-26	-19%
O=C(c1n[nH]c(=O)c2ccccc12)N1CCN(c2ccc(F)cc2)CC1	-2	-2%	9%	-18	-102*	9%
Cc1ccc(N=Nc2c(O)c3ccccc3[nH]c2=O)c(S(=O)(=O)N(C)C)c1	38*	nt	?	43*	nt	?
COc1ccc(-n2nc3c(c2NC(=O)CCl)CSC3)cc1	12	-32%	0.74µM*	13	-29	?
Cc1cc(NC(=O)c2ccc(COc3ccc(Cl)c(C)c3)o2)no1	8	1%	-9%	-4	96	9.3µM*
Cc1ncc(CN2CCCC(C(=O)c3ccc(C(C)(C)C)cc3)C2)s1 (stereo not drawn)	9.9*	11µM*	?	44	?	?
O=C(CSc1ccsc1[N+](=O)[O-])NCc1ccccc1	44*	-12%	124%	112*	125	15µM*
